Screens deposited in PubChem by several laboratories.
VHR inh abs = blocks human VHR1 dual specificity phosphatase; recombinant VHR phosphatase, pNPP absorbance; inhibition, % at 13.3 µM; actives 0.52% (n = 290,000); AID 1654; in the data active = inhibition above about 50%
Target sequence (P51452 whole entry, looked up): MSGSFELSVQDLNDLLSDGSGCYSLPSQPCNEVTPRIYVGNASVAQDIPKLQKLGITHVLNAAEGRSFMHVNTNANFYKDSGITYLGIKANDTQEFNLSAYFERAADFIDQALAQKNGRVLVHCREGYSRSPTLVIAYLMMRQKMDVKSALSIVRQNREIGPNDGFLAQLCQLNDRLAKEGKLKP
PrPC TRFRET = reduces human prion protein on the cell surface; actives 0.43% (n = 370,000); AID 720596; P04156; inhibition, % at 13.8 µM; cell surface PrPC, TR-FRET read-out; in the data active = inhibition above about 24%; note: 0% = median of the test wells and 100% = reference compound wells
MazF activator = increases E. coli MazEF RNase cleavage of RNA. P0AE70. FAM/BHQ RNA-DNA oligo cleavage fluorescence, 5 h. activation, % at 20 µM. actives 0.32% (n = 350,000); in the data active = activation above about 50%
Target sequence (P0AE70 whole entry, looked up): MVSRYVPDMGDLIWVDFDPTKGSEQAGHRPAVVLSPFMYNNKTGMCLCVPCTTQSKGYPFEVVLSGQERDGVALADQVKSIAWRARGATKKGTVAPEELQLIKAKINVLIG
Yp Topo-I inh = Y. pestis Topo-I inhibition via cleavage products; Y. pestis Topo-I cleavage product accumulation, plate reader; activity, % at 10 µM; actives 0.064% (n = 360,000); AID 504884; in the data active = activity above about 50%, passing the limit was not always enough
CCHFV vOTU inh = CCHFV vOTU protease inhibition. Pep-AMC fluorescence. inhibition, % at 11.5 µM. actives 0.55% (n = 370,000); in the data active = inhibition above about 30%; note: 0% = vehicle wells with enzyme and 100% = no enzyme wells
Vc quorum ag-1 = induces V. cholerae light production without autoinducers. actives 0.16% (n = 350,000). V. cholerae BH1578 lux reporter, luminescence, 6 h. activation, % at 18.7 µM; in the data active = activation mostly above about 9.7%, no sharp cut-off
Vc quorum ag-2 = inducers of V. cholerae quorum light production without autoinducers; 620 tested, under 10 active; V. cholerae BH1578 lux reporter, luminescence, 6 h; shares compounds with Vc quorum ag-1; activation, % at 50 µM; call rule not given here
HeLa 24h tox = cytotoxicity in HeLa cells at 24 hours; shares compounds with Vc quorum ag-1; activity change, negative = cytotoxicity, % at 35 µM; 25 tested, under 10 active; HeLa viability, CellTiter-Glo ATP luminescence;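 active = signal drop with fitted half-maximal concentration at or below twice the highest valid dose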
* hit, by the source's call. Sampled rows, rich in hits. Any-hit rate of the full collection: about 1.8%.

Screening Cn1c(=O)c2c(nc(Cl)n2CC(=O)N2CCCCC2)n(C)c1=O returned VHR inh abs -1, PrPC TRFRET -2, MazF activator -3, Yp Topo-I inh 4, CCHFV vOTU inh -6 and Vc quorum ag-1 1.
O=C(C[C@H]1CC[C@@H]2[C@H](COC[C@@H](O)CN2Cc2cccc(F)c2)O1)NCC1CCCCC1 was read as PrPC TRFRET -4 and CCHFV vOTU inh -3.
Screening COc1cc(/C=C/C(=O)O[C@H]2[C@H](O[C@@H]3O[C@@H](C)[C@H](O)[C@@H](O)[C@H]3O)[C@@H](O)[C@H](OCCc3ccc(O)c(OC)c3)O[C@@H]2CO)ccc1O returned PrPC TRFRET 4, MazF activator 5, Yp Topo-I inh -1, CCHFV vOTU inh -7 and Vc quorum ag-1 0.
For CCCCn1c(N)c(N(CC)C(=O)C2=NN(c3ccccc3)C(=O)CC2)c(=O)[nH]c1=O the results were PrPC TRFRET 7, MazF activator -6, Yp Topo-I inh 0, CCHFV vOTU inh 6 and Vc quorum ag-1 0.
OCCn1c(SC2CCCCC2)nc2ccccc21 was read as VHR inh abs 8, PrPC TRFRET 9, MazF activator 4, Yp Topo-I inh 16, CCHFV vOTU inh 9, Vc quorum ag-1 17* and Vc quorum ag-2 0.
`O=C(COc1ccccc1)NC1CCCN(Cc2ccccc2)C1` (centres undefined) gave HeLa 24h tox 5.
`CC(C)COC(=O)c1ccccc1C(=O)OCC(C)C` gave VHR inh abs 26, PrPC TRFRET -5, MazF activator 7, Yp Topo-I inh 3, CCHFV vOTU inh -1 and Vc quorum ag-1 0.
COC(=O)c1cc(NC(=O)C2CC=CCC2C(=O)O)cc(C(=O)OC)c1 (centres undefined) was read as VHR inh abs 10, PrPC TRFRET 3, MazF activator 7, Yp Topo-I inh 2, CCHFV vOTU inh -2, Vc quorum ag-1 7.6* and Vc quorum ag-2 1.
O=C(COC(=O)CNC(=O)c1ccco1)NCCN1C(=O)CSC1=O was read as VHR inh abs 12, PrPC TRFRET 0, MazF activator 8, Yp Topo-I inh 0, CCHFV vOTU inh -4, Vc quorum ag-1 12 and Vc quorum ag-2 2.
For Cn1c(CSCc2ccc(Cl)cc2)n[nH]c1=S the results were VHR inh abs 52*, PrPC TRFRET -2, MazF activator 5, Yp Topo-I inh 0, CCHFV vOTU inh 3 and Vc quorum ag-1 inactive.
For CC(OC(=O)Cn1cnc2c1c(=O)n(C)c(=O)n2C)C(=O)c1ccccc1 (centres undefined) the results were PrPC TRFRET -4, MazF activator 7, Yp Topo-I inh 5, CCHFV vOTU inh -3, Vc quorum ag-1 14 and Vc quorum ag-2 1.
`CCOc1ccc(-n2c(SCC(=O)Nc3ccc4c(c3)c3ccccc3n4CC)nnc2-c2cccnc2)cc1` gave PrPC TRFRET 10 and CCHFV vOTU inh 25.
O=C(CN1C(=O)/C(=C/c2ccco2)SC1=S)Nc1ccc(O)c(C(=O)O)c1 was read as VHR inh abs -9, PrPC TRFRET -6, MazF activator 1, Yp Topo-I inh -19, CCHFV vOTU inh 18 and Vc quorum ag-1 0.
Screening Cc1cc(C(=O)OCC(=O)NC2CCCCC2)c(C)o1 returned VHR inh abs 19, PrPC TRFRET -7, MazF activator 1, Yp Topo-I inh 2, CCHFV vOTU inh 9, Vc quorum ag-1 175* and Vc quorum ag-2 660.
For O=C(COC(=O)/C=C/c1cccc(F)c1)NC1CCCC1 the results were PrPC TRFRET -2, MazF activator 3, Yp Topo-I inh 2, CCHFV vOTU inh 6, Vc quorum ag-1 24 and Vc quorum ag-2 105.
For Cc1ccc(N/N=C/c2ccncc2)cc1 the results were VHR inh abs 57*, PrPC TRFRET 17, MazF activator 0, Yp Topo-I inh -17, CCHFV vOTU inh -7 and Vc quorum ag-1 -1.
`COc1ccc(C(=O)C2(C(=O)NC3CCCC3)CC(c3ccccc3C(F)(F)F)=NO2)cc1` (centres undefined) gave PrPC TRFRET 2 and CCHFV vOTU inh 0.
Screening O=C(NC(=S)Nc1ccccc1N1CCCCC1)c1cccs1 returned VHR inh abs 2, PrPC TRFRET 11, MazF activator -9, Yp Topo-I inh 13, CCHFV vOTU inh 2 and Vc quorum ag-1 inactive.
`COc1cc(C(C)=O)ccc1OCC(=O)Nc1cc(Cl)ccc1-n1cncn1` gave PrPC TRFRET -5, MazF activator 3, Yp Topo-I inh 2, CCHFV vOTU inh -17, Vc quorum ag-1 19 and Vc quorum ag-2 0.
`COc1ccc(C(CNC(=O)c2ccc(-c3cccc(C(F)(F)F)c3)o2)N2CCOCC2)cc1` (centres undefined) gave PrPC TRFRET 0, MazF activator 0, Yp Topo-I inh 4, CCHFV vOTU inh 2, Vc quorum ag-1 14 and Vc quorum ag-2 0.
For CCCn1nnnc1NCc1ccc(N2CCCC2)cc1 the results were VHR inh abs 0, PrPC TRFRET -3, MazF activator 10, Yp Topo-I inh -4, CCHFV vOTU inh -5, Vc quorum ag-1 active and HeLa 24h tox 4.
Cc1nc2ccc(C(=O)OCC(=O)N(C)c3ccccc3)cc2nc1C was read as PrPC TRFRET 0, MazF activator -2, Yp Topo-I inh 0, CCHFV vOTU inh -7, Vc quorum ag-1 14 and Vc quorum ag-2 0.
`CCCN(C(=O)Cc1coc2cc(OC)ccc12)C1CCS(=O)(=O)C1` (centres undefined) gave PrPC TRFRET 4, MazF activator -1, Yp Topo-I inh -4, CCHFV vOTU inh 1 and Vc quorum ag-1 inactive.
For CC(=O)N1CCCN(S(=O)(=O)c2ccc3c(c2)oc(=O)n3C)CC1 the results were PrPC TRFRET -4 and CCHFV vOTU inh -4.
For CC(C)(C)OC(=O)NCCCCCc1nnc(SCc2cccc(F)c2)o1 the results were VHR inh abs 29, PrPC TRFRET 11, MazF activator 8, Yp Topo-I inh 23, CCHFV vOTU inh 8 and Vc quorum ag-1 -1.
`O=C(NCc1ccco1)c1cc2n(n1)C(C(F)(F)F)CC(c1ccc(Cl)c(Cl)c1)N2` (centres undefined) gave VHR inh abs 13, PrPC TRFRET 1, MazF activator 10, Yp Topo-I inh 10, CCHFV vOTU inh 23, Vc quorum ag-1 14 and Vc quorum ag-2 903.
For CCCn1nnnc1NCc1ccc(OC)cc1OC the results were VHR inh abs 9, PrPC TRFRET 0, MazF activator -1, Yp Topo-I inh -1, CCHFV vOTU inh 3, Vc quorum ag-1 active and Vc quorum ag-2 inactive.
